# USP30 block = human USP30 deubiquitinase inhibition; inhibition, % at 25 µM; purified USP30, Ub-rhodamine cleavage fluorescence; Q70CQ3; 5.3% of 47,000 active
# USP28 block = inhibitors of human USP28 deubiquitinase; Q96RU2; 3% of 47,000 active; inhibition, % at 25 µM; purified USP28, Ub-rhodamine cleavage fluorescence, 30 min
# USP8 inh = inhibitors of human USP8 deubiquitinase; purified USP8, Ub-rhodamine cleavage fluorescence, 30 min; inhibition, % at 20 µM; 4.2% of 47,000 active; AID 1645853
# USP17 inh = blocks human USP17 ubiquitin-rhodamine cleavage; 6.5% of 47,000 active; inhibition, % at 50 µM; A8MUK1; purified USP17, Ub-rhodamine cleavage fluorescence, 3 h; AID 1645855
# Target sequence (A8MUK1 whole entry, looked up): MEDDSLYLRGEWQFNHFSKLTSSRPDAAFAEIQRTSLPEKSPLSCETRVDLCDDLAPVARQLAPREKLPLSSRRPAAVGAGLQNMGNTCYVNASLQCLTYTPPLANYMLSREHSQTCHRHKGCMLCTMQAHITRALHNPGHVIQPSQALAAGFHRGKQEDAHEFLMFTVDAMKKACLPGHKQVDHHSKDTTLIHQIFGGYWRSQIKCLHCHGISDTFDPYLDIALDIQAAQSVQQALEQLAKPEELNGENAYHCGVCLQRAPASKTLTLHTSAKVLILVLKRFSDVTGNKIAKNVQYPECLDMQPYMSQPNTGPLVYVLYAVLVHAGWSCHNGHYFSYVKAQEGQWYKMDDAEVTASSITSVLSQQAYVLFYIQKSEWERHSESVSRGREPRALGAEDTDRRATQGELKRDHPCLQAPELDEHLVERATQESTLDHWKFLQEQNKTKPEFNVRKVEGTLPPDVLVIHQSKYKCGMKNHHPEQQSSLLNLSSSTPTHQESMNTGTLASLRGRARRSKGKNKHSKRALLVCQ
# An asterisk follows results filed as active; . = not tested or not shown. Compounds with a hit are over-represented: about 14% of the library has one in this group of screens. Cut-off read from the data, not from the text of the source: active = inhibition above about 30%; inactive = the rest.
SMILES,USP30 block,USP28 block,USP8 inh,USP17 inh
Cc1ccc(C)c(NC(=O)CCc2c(C)nn(-c3cc(N(C)C)ncn3)c2C)c1,30.6*,0.0,-31.6,17.3
O=S(=O)(c1ccc2c(c1)OCCO2)N1CCCC1c1ccco1 (stereo not given),9.2,14.3,19.7,12.8
Cn1c(=O)c2c(SCC(=O)N3CCCC3)nc(-c3cccc(F)c3)nc2n(C)c1=O,4.4,-17.3,-29.1,.
O=C(NCc1ccco1)c1c2c(nc3ccccc13)-c1ccccc1CC2,-31.7,-2.3,54.6*,2.4
COc1ccc2c(c1)[nH]c1c(N3CCSCC3)ncnc12,-0.1,-4.4,11.6,-5.3
Cn1c(=O)c2c(C(=O)Nc3ccc(Cl)cc3)cc(=O)n(C)c2n(C)c1=O,-39.8,-26.9,-12.7,-9.8
Cc1ccc(OC(=O)c2cn(-c3ccccc3)nc2-c2cccnc2)cc1,45.1*,-4.1,-14.4,55.4*
O=C1c2ccccc2C2c3[nH]c4ccccc4c3C(c3ccc(Cl)cc3)CN12 (stereo not given),-38.2,-15.8,-1.3,-11.3
O=C(Nc1ccc2c(c1)OCO2)c1ccc(N2CCCC2=O)cc1,16.3,12.0,23.0,49.9*
O=C(O)c1cccc(S(=O)(=O)NCc2ccc3c(c2)OCO3)c1,35.0*,9.1,2.6,8.8
NS(=O)(=O)c1ccc(CCNC(=O)Cc2cc(-c3ccc(F)cc3)on2)cc1,-11.6,2.3,47.9*,8.0
O=C(NCc1ccc(Cl)cc1)c1cccc(N2CCCC2=O)c1,3.0,14.1,6.9,-0.1
O=C(NC1CCCC1)c1ccc2noc(-c3ccc(Cl)cc3)c2c1,-35.5,-11.1,-0.6,39.2*
COc1cccc(NC(=O)c2ccc3noc(-c4ccc(Cl)cc4)c3c2)c1,0.2,-0.1,2.9,57.6*
Cc1cc2c3c([nH]c2cc1S(=O)(=O)NC1CCCC1)CC(C)(C)CC3=O,17.0,20.8,12.4,14.1
CCN(CC)c1ccc(C(=O)CN2CCC(S(=O)(=O)c3ccc(C)cc3)CC2)cc1,-54.5,-16.1,6.0,3.9
CC(C)c1cc(C(=O)N2CCCC2c2cc(C(C)C)no2)on1 (stereo not given),-12.2,-7.7,-5.7,-5.7
Cc1cnccc1C(=O)N1CCC(O)(Cn2ccc3ccncc32)CC1,9.9,-7.7,-0.9,-1.4
Cc1ccc(NC(=O)C2CC(=O)NC(Nc3ccccc3)=N2)cc1 (stereo not given),-6.5,-5.5,-0.6,-2.8
CCCn1c(NC(=O)Cc2ccc(OC)c(OC)c2)nc2ccccc21,-20.2,0.3,64.3*,10.5
Cc1cc(C)n2ncc(C(=O)NCCC3=CCCCC3)c2n1,-25.2,1.1,1.0,-6.1
COc1cccc(Cc2nc(-c3nnn(Cc4ccc(F)cc4)c3C)no2)c1,-34.0,2.7,0.6,0.4
COc1ccccc1-n1c(CNC(=O)c2ccc(S(=O)(=O)N3CCOCC3)cc2)nnc1SCc1ccc(Br)cc1,35.6*,17.6,9.5,7.4
Cc1ccn(-c2ccc(NC(=O)C3CCCCC3)cc2)n1,10.2,11.0,11.6,57.1*
O=C(Nc1ccc(F)cc1)N1CCN(Cc2nnnn2-c2ccc(F)c(F)c2)CC1,0.1,-1.6,2.7,3.2
SMILES,USP30 block,USP28 block,USP8 inh,USP17 inh
COc1ccc2[nH]c3c(NCCc4ccccc4OC)ncnc3c2c1,-23.3,-11.0,1.4,33.7*
CN1Cc2ccccc2CN2C[C@@H](NC(=O)C3CCOCC3)C[C@H]2C1,-101.0,-31.0,-9.6,-31.3
CC(OC(=O)c1cccc(N(C)C)c1)C(=O)Nc1sccc1C(N)=O (stereo not given),-54.4,-3.1,31.6*,-4.2
O=C(NCc1ccco1)c1ccc(SCCN2CCCCC2)nc1,-121.9,-21.4,2.5,-1.3
COc1ccc(S(=O)(=O)c2cnc3ccc(Cl)cc3c2NCc2ccccc2)cc1,30.4*,4.3,4.5,2.0
Cc1cc(NC(=O)c2nnn(-c3ccccc3Cl)c2C)no1,14.0,85.8*,5.7,2.2
CCc1ccc(OCC(=O)Nc2c(C)nc3sccn3c2=O)cc1,21.3,8.7,1.1,8.4
O=C(CCCn1c(=O)c2ccccc2n(CC(=O)NCC2CCCO2)c1=O)NCCc1ccc(Cl)cc1 (stereo not given),21.0,22.1,2.3,20.0
Cc1cccc(OCc2nc(-c3ccnc(N4CCCC4)c3)no2)c1,18.1,32.0*,9.9,9.9
COc1ccccc1NC(=O)CCc1ccc(-c2ccccc2)o1,12.8,8.7,-5.4,12.3
Cc1ccc2cc(-c3noc(-c4cccnc4)n3)c(=O)[nH]c2c1,-70.9,-20.2,2.9,5.0

# Assay outcomes as filed in PubChem.
